Test results reported in PubChem BioAssay AID651920 (Broad Institute, 2012).
Potency and affinity values are given separately. The source made the active and inactive calls.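 The calls were made as follows: active = compounds lowering viability with a fitted half-maximal potency at or below twice the top tested dose; inconclusive = flat fit showing 30 to 70% loss, or poor fit; inactive = the rest.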

Assay: cytotoxicity in primary human melanocytes, dose response, cytotoxicity control, cell-based, plate reader, dry powder (AID 651920)
Details: ATP luminescence, 24 h; series mostly up to 35 µM; activity change, negative = viability loss: at the top concentration

Row | Structure (SMILES) | activity change, negative = viability loss
1 | NC1=C(NS(=O)(=O)c2ccccc2)C(=O)c2ccccc2C1=O | 8.49% (inactive)
2 | NC1=C(NS(=O)(=O)c2ccc(Br)s2)C(=O)c2ccccc2C1=O | 6.49% (inactive)
3 | O=C1C(Nc2cccc(Cl)c2)=C(N2CCCC2)C(=O)c2ccccc21 | -2.73% (inactive)
4 | O=C1C=C(Nc2ccccc2)C(=O)c2ccccc21 | 6.12% (inactive)
5 | NC1=C(NS(=O)(=O)c2ccc(Br)cc2)C(=O)c2ccccc2C1=O | 0.856% (inactive)
6 | NC1=C(NS(=O)(=O)c2cccs2)C(=O)c2ccccc2C1=O | 8.73% (inactive)
7 | O=C1C(Nc2ccc(F)cc2)=C(N2CCCCC2)C(=O)c2ccccc21 | -0.278% (inactive)
8 | CC(C)N1CCN(C2=C(Nc3ccc(F)cc3)C(=O)c3ccccc3C2=O)CC1 | 4.05% (inactive)
9 | CN1CCN(C2=C(Nc3ccc(F)cc3F)C(=O)c3ccccc3C2=O)CC1 | 3.7% (inactive)
10 | Cc1ccc(NC2=CC(=O)c3ccccc3C2=O)cc1 | 3.64% (inactive)
11 | CC(C)N1CCN(C2=C(Nc3ccc(F)cc3F)C(=O)c3ccccc3C2=O)CC1 | -11.3% (inactive)
12 | CCN1CCN(C2=C(Nc3ccc(F)cc3F)C(=O)c3ccccc3C2=O)CC1 | 12% (inactive)
13 | O=C1C(Nc2ccc(Br)cc2)=C(N2CCCCC2)C(=O)c2ccccc21 | 4.72% (inactive)
14 | O=C1C(Nc2ccc(Cl)cc2)=C(N2CCCC2)C(=O)c2ccccc21 | -6.05% (inactive)
